Rows were chosen to be rich in hits. Some 0.65% of all compounds tested hit in one or more screens of this group.
AMA1 RON2 block – qHTS for Inhibitors of AMA1-RON; Towards Development of Antimalarial Drug Lead: Primary Screen; AlphaScreen AMA1-biotinylated RON2 peptide binding; hit rate 0.2% among 360,000; Plasmodium falciparum AMA1 (3D7) - RON2 peptide interaction; Potency, µM (highest dose often 58.2 µM), hits mostly inhibitors; active means well fitted inhibition curve with a large enough effect; inconclusive means small, poorly fitted or top-dose-only effect; inactive means no such curve, though single readings can be large or run the other way; further: nearly all actives have a fitted effect of over 45% in size
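AMA1 (3D7) with his tag at 25 nM final met compounds first, then biotinylated RON2 peptide at 25 nM; detection used donor plus acceptor beads, 10 µg/mL apiece, read by AlphaScreen after 30 min at room temperature.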
SARS PLP yeast – qHTS of Yeast-based Assay for SARS-CoV PLP. S. cerevisiae expressing SARS-CoV PLpro, growth rescue. Potency, µM (titrated, usually from 32.9 µM), usual class: activators. hit rate 0.19% among 330,000. AID 485353, 2010; further: nearly all actives have a fitted effect of over 55% in size
NS1 function inh – qHTS Assay for Inhibitors of Influenza NS1 Protein Function; Potency, µM (doses to about 46.1 µM); hit rate 0.4% among 270,000; further: actives are rising curves; nearly all actives have a fitted effect of over 50% in size
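Growth recovery, yeast-based: influenza A NS1 expressed in S. cerevisiae causes slow growth, and suppressors are detected by OD600. The parent strain without NS1 is used as positive control.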
Each line names hits and unclear results; the compound was inactive in the other large screens. Unless noted, the call rests on the fitted dose curve.

COc1ccccc1N1CC(C(=O)OCC(=O)c2c(N)n(C)c(=O)n(C)c2=O)CC1=O (configuration not stated)	none (no result: SARS PLP yeast, NS1 function inh)
O=C(CSc1nc(=O)n2ccccc2n1)Nc1ccc2c(c1)OCO2	none (no result: NS1 function inh)
CN(C)c1ccc(CNc2ccc3c(c2)ncn3C)cc1	AMA1 RON2 block 27µM
Cc1ccc(C(=O)Nc2ccc3c(c2)OCO3)o1	none
Nc1ccc(N)c(C(=O)O)c1	AMA1 RON2 block 8.9µM
CCOC(=O)c1sc(NC(=O)CSC(=S)N2CCN(C)CC2)nc1C	none
COc1ccc(-c2nc(CS(=O)(=O)CC(=O)NC3CCCCC3C)c(C)o2)cc1 (configuration not stated)	none
CC(=O)NC1C(=O)N(CCN2CCOCC2)c2ccc(C)cc21 (configuration not stated)	AMA1 RON2 block 32µM
N#CCC1(O)C(=O)N(Cc2ccccc2)c2ccccc21 (configuration not stated)	none (no result: SARS PLP yeast, NS1 function inh)
CC(C)(O)CCC(C)(C)O	none (no result: NS1 function inh)
COc1ccccc1NC(=O)Cc1nnc(SCC(=O)NC2=NCCS2)n1C	none
CCn1cc(S(=O)(=O)Nc2ccc(Cl)cc2F)cn1	none
Cc1ccc(C(=O)NCc2ccccn2)cc1S(=O)(=O)N1CCCCC1	none
CCN1C(=NCc2ccc(OC)cc2)N[C@@H](c2ccccc2)[C@H](C(=O)OC)[C@H]1C	none
CCOC(=O)c1cnc2ccc(C)cc2c1Nc1ccc(N2CCOCC2)cc1	AMA1 RON2 block 14µM
Cc1ccccc1OCC(=O)Nc1ccccc1-c1ccccc1	none
CCN(CC)c1ccc(CNc2ccc3c(c2)ncn3C(C)(C)C)cc1	AMA1 RON2 block 28µM
Cc1ccc(CCN2CC(C(=O)NCCC(C)C)CC2=O)cc1 (configuration not stated)	none
COc1ccc(N2CCN(C(=O)CCC(=O)N3Cc4ccccc4Oc4ncccc43)CC2)cc1	none
CC[C@]1(C(=O)OC)[C@H]2C(=O)N(C)C(=O)[C@H]2[C@H]2CN(C)C(=NC)N21	none (no result: NS1 function inh)
CC(C)C(C(=O)NC1CCCC1)N1CCC(O)(c2ccc(Cl)cc2)CC1 (configuration not stated)	none (no result: SARS PLP yeast, NS1 function inh)
CCOc1ccc(/C(O)=C2/C(=O)C(=O)N(c3ncccn3)C2c2ccc(C)cc2)cc1 (configuration not stated)	none
Nc1ccc(Oc2ccccc2-c2ccccc2)cc1	AMA1 RON2 block 22µM (no result: SARS PLP yeast, NS1 function inh)
O=C1c2cccc(NCCNCCO)c2C(=O)c2cccc(NCCNCCO)c21	AMA1 RON2 block 45µM (no result: SARS PLP yeast, NS1 function inh)
COc1ccccc1-n1c(COc2ccccc2-c2ccccc2)nnc1SCC(=O)c1c(N)n(C)c(=O)n(C)c1=O	NS1 function inh 3.5µM
c1ccc(C2=Nn3c(Cn4nnc5ccccc54)nnc3SC2)cc1	none
CC(=O)OCC(=O)C1CCC2C3CCC4=CC(=O)C=CC4(C)C3CCC12C (configuration not stated)	none (no result: SARS PLP yeast, NS1 function inh)
CCOc1ccc(NCc2nnc(SCc3ccc(Cl)cc3)n2-c2ccccc2)cc1	AMA1 RON2 block 32µM
COC(=O)C(Cc1ccccc1)NC(=O)c1ccc(NS(=O)(=O)c2ccc3[nH]c(=O)[nH]c3c2)cc1 (configuration not stated)	none (no result: NS1 function inh)
COC(=O)C(Cc1ccccc1)NC(=O)CCNC(=O)c1ccco1 (configuration not stated)	none
CC(C)C[C@H](NC(=O)c1nc[nH]c1C(=O)NCc1ccccc1)C(=O)OC(C)(C)C	none
CCOC(=O)N1CCC(NC(=O)CCC(=O)N2CC(C)Oc3ccc(C)cc32)CC1 (configuration not stated)	none
c1ccc(CSc2nnc(-c3ccccc3)c(-c3ccccc3)n2)cc1	none (no result: SARS PLP yeast, NS1 function inh)
CC1(C)CC(=O)c2c(oc3cc(O)c(O)cc23)C1	AMA1 RON2 block 1.6µM
O=C(O)CCNc1ccc(NCCC(=O)O)c2c1C(=O)c1ccccc1C2=O	AMA1 RON2 block 16µM
OC(COC(c1ccc(Cl)cc1)c1ccc(Cl)cc1)CN1CCN(c2ccccn2)CC1 (configuration not stated)	AMA1 RON2 block 28µM
CCc1ccc(NC(=O)C2CCCN2S(=O)(=O)c2ccc3c(c2)n(C)c(=O)c(=O)n3C)cc1 (configuration not stated)	none
COc1ccc(OC)c(N(CC(=O)NCCSC2CCCCC2)S(=O)(=O)c2ccccc2)c1	none
O=C(NCCO)c1cccc2c1C(=O)c1ccccc1-2	none
CN(C)S(=O)(=O)c1ccc(N2CCCC2)c(C(=O)NNC(=O)c2ccccc2)c1	none (no result: NS1 function inh)
CSCC[C@H](NC(=O)[C@H](Cc1ccccc1)n1c(=O)[nH]c2ccccc2c1=O)C(=O)N1CCC[C@@H]1C(=O)O	none
CC(=O)Nc1ccc(-c2cc(C(=O)O)c3ccc(C)cc3n2)cc1	none
CC(C)=CC(=O)Nc1ccccc1C(N)=O	AMA1 RON2 block 6.7µM
CCOC(=O)c1c(NC(=O)c2c(N)n(CCCOC)c3nc4ccccc4nc23)sc2c1CCCC2	none
CCn1c(SCC(=O)N2CCCC2)nc2c(c1=O)SCC2	none
O=C1C(Cl)=C(N2CCCCC2)C(=O)C(Cl)=C1c1cnc(N2CCCCC2)s1	AMA1 RON2 block 8.9µM
COc1cc(=O)n(C)c2c(OCC3OC(C)(C)OC3(C)C)cccc12 (configuration not stated)	none
CCC1(C)Cc2c(sc3c2c(=O)n(-c2ccccc2)c(=O)n3C)CO1 (configuration not stated)	none
COc1ccc2[nH]c(=O)cc(C(=O)O)c2c1	AMA1 RON2 block 22µM
CCOc1ccc(/C(O)=C2/C(=O)C(=O)N(c3cc(C)on3)C2c2ccc(C(=O)OC)cc2)cc1 (configuration not stated)	none
CC(=O)Nc1ccc(NC(=O)C/C(C)=N/NC(N)=S)cc1	SARS PLP yeast 11µM (no result: NS1 function inh)
CCCOc1ccccc1NC(=O)/C=C/c1ccc(OC)c(S(=O)(=O)N2CCOCC2)c1	none (no result: SARS PLP yeast, NS1 function inh)
